Hit rate of the full screen: of about 320,000 compounds, about 2,800 (0.88%) were called active.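 The calls were made as follows: active = inhibition above the mean inhibition of all tested compounds plus 3 SD, computed separately for each screening campaign (cut at about 15% in these data); inactive = the rest.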 The full list was thinned out, with actives kept by preference.
These molecules were tested against Serine/threonine-protein phosphatase PP1-alpha catalytic subunit (Homo sapiens) (UniProt P62136) (assay: PP1-alpha phosphatase inhibitors, primary screen, counter-screen for PP5 inhibitor project, biochemical, fluorescence, OMFP substrate, single point (AID 2235)). Details: purified PP1alpha, at 6.7 µM, active compounds read high.
Sequence of Serine/threonine-protein phosphatase PP1-alpha catalytic subunit (Homo sapiens) (P62136 whole entry, looked up): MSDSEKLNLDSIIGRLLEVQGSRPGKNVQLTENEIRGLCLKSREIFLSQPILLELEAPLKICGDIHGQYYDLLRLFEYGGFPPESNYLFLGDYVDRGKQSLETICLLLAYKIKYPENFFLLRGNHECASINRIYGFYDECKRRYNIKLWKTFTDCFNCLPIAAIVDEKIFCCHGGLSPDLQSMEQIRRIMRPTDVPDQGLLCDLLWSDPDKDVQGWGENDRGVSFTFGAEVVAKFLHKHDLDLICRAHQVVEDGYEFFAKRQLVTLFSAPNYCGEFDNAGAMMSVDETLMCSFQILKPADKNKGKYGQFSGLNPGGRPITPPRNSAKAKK

Compound	inhibition
Cc1ccccc1/[N+]([O-])=C/c1ccncc1	-3.82% (inactive)
COC(=O)C1=NNC2(c3ccc(C)cc3)C(=O)N(c3cccc(C)c3C)C(=O)C12 (centres undefined)	2.4% (inactive)
CN(C)[C@@H]1C(=O)C(C(N)=O)=C(O)[C@@]2(O)C(=O)C3=C(O)c4c(O)ccc(Cl)c4[C@@H](O)[C@H]3C[C@@H]12	5.56% (inactive)
Cc1ccc(NC(=O)COc2ccc(/C=C3/NC(=O)NC3=O)cc2)cc1	19.3% (active)
CCNS(=O)(=O)c1ccc(NC(=O)Nc2cccc(C(F)(F)F)c2)cc1	34.2% (active)
CC(C)(C)c1nnc(NC(=O)C2c3ccccc3Oc3ccccc32)s1	1.1% (inactive)
COc1ccc(NC(=O)c2cn(-c3ccccc3)nc2SC)cc1	0.29% (inactive)
CCC(c1nnnn1Cc1ccco1)N(CCc1ccccc1)Cc1cc2cccc(C)c2[nH]c1=O (centres undefined)	7.62% (inactive)
Cc1ccc(N(C(=O)c2ccc(CN3CCOCC3)o2)C(C(=O)NCCC(C)C)c2cccs2)c(C)c1 (centres undefined)	-1.98% (inactive)
OCCN(Cc1ccccc1)Cc1ccc(Cl)cc1	5.28% (inactive)
Cc1ccc(N2C(=O)C3C4C=CC(CC4)C3C2=O)cc1Br (centres undefined)	-2.3% (inactive)
CN(C(=O)CN(CCO)CC(=O)N(C)C(C)(C)Cc1ccccc1)C(C)(C)Cc1ccccc1	21.1% (active)
CN1C(=O)/C(=C/c2ccc(C(=O)NC3CCCC3)cc2)Oc2ccccc21	1.1% (inactive)
CCS(=O)(=O)N1Cc2ccccc2CC1C(=O)Nc1nc2ccc(F)cc2s1 (centres undefined)	3.36% (inactive)
CCC(c1nnnn1C1CCCC1)N(Cc1cccs1)Cc1cc2cccc(C)c2[nH]c1=O (centres undefined)	16.5% (active)
Cc1ccc(-c2nn(-c3ccccc3)cc2/C=C/C(=O)Nc2cccc(S(N)(=O)=O)c2)cc1	2.13% (inactive)
CCCn1nc(C(=O)Nc2ccc3nc(C)sc3c2)c2ccccc2c1=O	-3.9% (inactive)
COc1ccc(/C=C2\SC(=O)N(CCC(=O)NC3CCS(=O)(=O)C3)C2=O)cc1 (centres undefined)	-1.73% (inactive)
O=C(/C=C/c1ccco1)Nc1cccc(-c2nc3ccccc3[nH]2)c1	-1.53% (inactive)
CC(=O)Nc1ccc(S(=O)(=O)N2CCC(NC(=O)c3ccccc3)CC2)cc1	0.38% (inactive)
CC(=O)Nc1ccc(NC(=O)CSc2nnc(C3CC3)n2-c2ccccc2)cc1	-2.45% (inactive)
COc1ccc(/C=N/NC(=O)c2cc(-c3cccc(C)c3)nc3ccccc23)cc1O	-0.69% (inactive)
O=C1CC(c2c(F)cccc2Cl)C(n2cncn2)C(O)=C1C1NCCc2ccccc21 (centres undefined)	3.05% (inactive)

Compound	inhibition
O=C(Cc1cccc2ccccc12)NNC(=O)Nc1ccc(Cl)cc1	-1.41% (inactive)
O=C(/C=C/c1ccco1)Nc1ccc(Oc2ccccc2)cc1	3.61% (inactive)
CCCCn1c(N)c(N(CC(C)C)C(=O)c2cccc(S(=O)(=O)N3CC(C)OC(C)C3)c2)c(=O)[nH]c1=O (centres undefined)	-0.35% (inactive)
Cc1cc(-c2csc(N)n2)c(C)n1Cc1ccccc1	14.8% (inactive)
CCCCn1c(SCC(=O)N2CCCC2=O)nc2cc(S(N)(=O)=O)ccc21	2.2% (inactive)
COc1ccc(S(=O)(=O)N(C)CC(=O)N2CCCC2)cc1Cl	-3.22% (inactive)
CCCCOc1ccc(-c2nnc(-c3ccco3)o2)cc1	3.14% (inactive)
c1ccc(-c2cc(-c3nnc4sc(-c5ccccn5)nn34)[nH]n2)cc1	14% (inactive)
Cc1cnc(C(=O)N2CCCC(C(=O)c3ccc(C(F)(F)F)cc3)C2)cn1 (centres undefined)	-4.22% (inactive)
Cc1ccc(OCC(=O)NCCCNC(=O)c2ccco2)cc1C	2.4% (inactive)
CCOc1cc(C)ccc1OCc1nnc(SCC(=O)Nc2cccc(C(=O)O)c2)n1-c1ccccc1	-6.28% (inactive)
C[N+](C)(C)CCOP(=O)([O-])OC[C@H](O)CO	-5.96% (inactive)
CCCNC(=O)c1ccc(N2CCC3(CC2)CC(c2cccc(Br)c2)=NO3)c(NC(=O)c2ccco2)c1	15.6% (active)
CCOC(=O)N1CCN(S(=O)(=O)c2cc3c(cc2C)NC(=O)CO3)CC1	-2.81% (inactive)
CCCCn1c(SCC(=O)N2CCC(C(=O)OCC)CC2)nc2cc(S(N)(=O)=O)ccc21	-5.51% (inactive)
COC(=O)c1ccc(-n2cnc3ccccc32)nc1	1.21% (inactive)
Cc1cc(C)nc(-n2ncc3c2CC(c2ccc(C(C)C)cc2)CC3=O)n1 (centres undefined)	15.3% (active)
CC(=O)c1ccc(N2CCN(C(=O)C3CCN(S(=O)(=O)c4ccc5c(c4)CC(C)N5C(=O)C4CC4)CC3)CC2)cc1 (centres undefined)	8.74% (inactive)
O=C(OCC1O[C@@H](OC(=O)c2cc(O)c(O)c(O)c2)[C@@H](OC(=O)c2cc(O)c(O)c(O)c2)[C@@H](OC(=O)c2cc(O)c(O)c(O)c2)[C@@H]1OC(=O)c1cc(O)c(O)c(O)c1)c1cc(O)c(O)c(O)c1 (some centres undefined)	82.4% (active)
CCOc1ccccc1N1CN(Cc2ccccc2)CNC1=S	-3.54% (inactive)
COc1cccc(NC(=O)Cn2c3ccccc3c3nc4n(c(=O)c32)CCS4)c1	-2.19% (inactive)
COc1cc2nc(Cl)nc(NCCO)c2cc1OC	-3.14% (inactive)
COc1ccc(-n2nc3c(N4CCC(C(=O)NCc5ccccc5)CC4)nnc(C)c3c2C)cc1	4.6% (inactive)

Compound	inhibition
CCOc1ccc(C(=O)NC(C(=O)NCc2ccccn2)C(C)C)cc1 (centres undefined)	1.59% (inactive)
COc1ccccc1NS(=O)(=O)N(C)C	6.89% (inactive)
CC(=O)c1ccc(N2CCN(S(=O)(=O)c3ccc4c(c3)CC(=O)N4C)CC2)cc1	20.6% (active)
COc1ccc(C2C(C(C)=O)=C(O)C(=O)N2c2nccs2)cc1 (centres undefined)	-3.06% (inactive)
Cc1ccc(C(=O)NNC(=O)c2cccs2)cc1	3.43% (inactive)
COc1ccc(-c2cc(C(F)(F)F)n3nc(C(=O)N4CCOCC4)c(Cl)c3n2)cc1	-1.63% (inactive)
O=C(NCc1ccc2c(c1)OCO2)c1cc(F)c(F)cc1Cl	2.6% (inactive)
CC(C)c1cc(C(N)=O)c(NC(=O)c2cccc(COc3ccc(Br)cc3)c2)s1	6.73% (inactive)
CCN(CC)CCCNC(=O)CCc1ccccc1	-3.5% (inactive)
COc1ccc(C(C#N)Nc2ccc(C)cc2)cc1 (centres undefined)	-2.92% (inactive)
N#Cc1ccc(C(=O)OCC(=O)NC(=O)NC2CCCCC2)cc1	0.62% (inactive)
CC(=O)Nc1ccc(C(=O)NNC(=O)CCCCC(=O)NNC(=O)c2ccc(NC(C)=O)cc2)cc1	-4.34% (inactive)
Cc1ccc(Cn2nnc3c(=O)[nH]c(C4CCN(S(=O)(=O)/C=C/c5ccccc5)CC4)nc32)cc1	20.9% (active)
Cc1nn(C)c(Oc2ccc(Cl)cc2)c1C=O	-4.58% (inactive)
COc1ccccc1NC(=O)CSc1nc2sc3c(c2c(=O)n1-c1ccccc1)CCN(C)C3	21.4% (active)
Cc1cc(S(=O)(=O)NC2CCCC2)ccc1-n1cnnn1	3.65% (inactive)
CCOc1cc(/C=C2/N=C(c3ccc(C(C)(C)C)cc3)OC2=O)cc(Cl)c1OS(C)(=O)=O	16% (active)
O=S(=O)(NCc1ccc2c(c1)OCO2)c1cccc2nsnc12	-1.4% (inactive)
COc1ccc(C)cc1-n1nnnc1SCc1nc2ccccc2c(=O)[nH]1	9.72% (inactive)
CCOC(=O)c1nn(-c2cccc(C)c2)cc1C(=O)c1ccccc1	1.33% (inactive)
COc1ccccc1NC(=O)CSc1nnc(C)n1CC1CCCO1 (centres undefined)	-1.67% (inactive)
CCOc1ccc(NC(=O)CCNC(=O)c2ccc(Br)cc2)cc1	1.21% (inactive)
COc1ccccc1/C=N\Nc1cc(C)nc(-n2nc(C)cc2C)n1	30.7% (active)

Compound	inhibition
C=CCOc1cccc(C2C(C(=O)c3ccc(C)o3)=C(O)C(=O)N2c2nnc(C)s2)c1 (centres undefined)	2.22% (inactive)
Cc1ccc(-c2cc(C(=O)NCc3cn(C)nc3C)c3cc(Br)ccc3n2)cc1	15.4% (active)
C=CCn1c(=N)n(CC(O)COc2ccc(OC)cc2)c2ccccc21 (centres undefined)	-0.92% (inactive)
COc1ccc(C(=O)Nc2ncc3c(n2)-c2ccccc2CC3)cc1	-1.56% (inactive)
CC(C)(C)Nc1nc(-c2ccccn2)nc2ccccc12	18.4% (active)
COc1ccc(NC(=O)c2cc(-c3ccc(C)o3)nc3ccccc23)cc1	-1.75% (inactive)
CC1CCCN(S(=O)(=O)c2ccc(C(=O)Nc3nnc(-c4ccncc4)o3)cc2)C1 (centres undefined)	7.97% (inactive)
COC(=O)c1cc(NC(=O)C2C3C=CC(C3)C2C(=O)O)cc(C(=O)OC)c1 (centres undefined)	2.03% (inactive)
CS(=O)(=O)C1=NN2C(=N)/C(=C\c3ccc(OCCOc4ccccc4)cc3)C(=O)N=C2S1	12.2% (inactive)
O=C(/C=C/c1ccc(F)cc1)NC(=S)NNC(=O)c1cccnc1	24.8% (active)
Cc1sc(NC(=O)C2C3CCC(O3)C2C(=O)O)c(C(=O)OC(C)C)c1-c1ccc(Cl)cc1 (centres undefined)	10.9% (inactive)
CN1C(=O)/C(=C\c2ccc(-c3ccccc3)o2)SC1=S	-2.09% (inactive)
CSc1ccccc1NC(=O)c1cc(C2CC2)on1	0.1% (inactive)
CC(C)OC(=O)c1cc(NC(=O)C2C3CCC(O3)C2C(=O)O)cc(C(=O)OC(C)C)c1 (centres undefined)	48.8% (active)
CCN(CC)CCNC(=O)c1ccc(NC(=O)c2cc(-c3ccncc3)nc3ccccc23)cc1	-7.72% (inactive)
Cc1cccc2cc(CN(C(=O)c3cccs3)c3ccccc3)c(=O)[nH]c12	1.24% (inactive)
Cc1ccc(C2Nc3cccc4cccc(c34)N2)cc1	1.42% (inactive)
Cc1cc(C)c(S(=O)(=O)NCC(c2ccc3c(c2)OCO3)N2CCOCC2)c(C)c1 (centres undefined)	-3.95% (inactive)
CCCCCCCC(=O)NC(Nc1ccccc1OC)C(Cl)(Cl)Cl (centres undefined)	4.91% (inactive)
COCCNC(=O)c1ccccc1NS(=O)(=O)c1ccc(C)c([N+](=O)[O-])c1	-0.54% (inactive)

Source: PubChem BioAssay AID2235 (The Scripps Research Institute Molecular Screening Center, 2010)
